Data reported in PubChem BioAssay AID1233 (SRMLSC, 2008).
Entries with a potency or affinity are not part of this list. Active and inactive are the calls of the source.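 How the source made its calls: active means a dose-response curve fit returns a half-maximal inhibitory concentration, extrapolated values included; inactive means the fit returns no such concentration.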

Each molecule was assayed against HMG-CoA reductase [Enterococcus faecalis] (UniProt Q9FD70) (assay: class II HMG-CoA reductase inhibition potency – biochemical, Enterococcus faecalis, confirmation (AID 1233)). Conditions: purified E. faecalis HMGR, NADPH absorbance 340 nm kinetics; series mostly up to 100 µM.

outcome, inactive:
O=C(COC(=O)CCc1c[nH]c2ccccc12)NC1CCS(=O)(=O)C1 (stereo not drawn)
O=C(Nc1ccccc1)C(Cc1ccccc1)NC(=O)C12CC3CC(CC(C3)C1)C2 (stereo not drawn)
O=C(NCC1CCCO1)c1ccc(Cl)c(F)c1F (stereo not drawn)
CCC(=O)N/N=C(\C)CC(=O)Nc1ccccc1-c1ccccc1
CCN(CC)C(=S)NC(=O)c1cccnc1
Cc1cc(C(=O)N[C@H](c2ccccc2)[C@@]2(C)C[C@@H]2[C@@H](C)C(=O)Nc2ccc3ccccc3c2)no1
Cc1nc(Nc2nc3ccccc3o2)nc2c1CCC2
OCc1ccccc1CNCc1ccccc1
Cc1cc(C)c(S(=O)(=O)c2ccccc2)c(OC(=O)c2c(F)cccc2F)n1
CC1CN(C(=O)c2ccncc2)CC(C)O1 (stereo not drawn)
CCOC(=O)C(CC)n1cnc2c(nnn2-c2ccc(OC)cc2)c1=O (stereo not drawn)
O=c1oc2ccccc2c(O)c1C=Nc1cccnc1
O=C(Oc1ccccc1O)c1cccc2ccccc12
CSc1nc(-c2ccc(C)cc2)nc(C(Cl)Cl)n1
CCCn1c(C(O)c2ccc(OC)cc2)nc2ccccc21 (stereo not drawn)
O=C(Nc1ccc(Cl)cc1)Nc1nnc(-c2ccncc2)s1
COc1ccccc1-c1c(C(F)(F)F)oc2cc(OC(=O)c3cccc([N+](=O)[O-])c3C)ccc2c1=O
O=C1c2ccccc2C(=O)C1c1ccc2ccccc2n1
CN(CC(=O)NCCc1ccccc1)S(=O)(=O)c1ccccc1
COC(=O)c1ccc(NC(=O)Nc2ccccc2F)cc1
CCOC(=O)C(=O)Nc1ccc([N+](=O)[O-])cc1OC
Cc1cc(N2C(=O)C(O)=C(C(=O)c3ccco3)C2c2cccnc2)no1 (stereo not drawn)
CCN(C(=O)Cn1cc(C(F)(F)F)ccc1=O)c1c(N)n(Cc2ccccc2)c(=O)[nH]c1=O
Clc1ccc2c(c1)C(c1cccs1)=NNC(c1cccnc1)=N2
CCCCNC(=O)c1ccccc1NC(=O)CCSc1ccccc1
Cc1ccc(S(=O)(=O)NCCCCCC(=O)N(C)C)cc1
Cc1ccc2nc(-c3cc(N)cc(N)c3)oc2c1
Cc1ccc(S(=O)(=O)N2CCCC(C(=O)NCCCN3CCCCC3C)C2)cc1 (stereo not drawn)
CC1(C)CC(CCC(=O)Nc2ccccc2Cl)C(=O)O1 (stereo not drawn)
O=C(COC(=O)/C=C/c1ccco1)Nc1ccc(F)cc1Cl
Cn1c(OCc2cccnc2)nc2c1c(=O)n(Cc1ccc(Br)cc1)c(=O)n2C
O=S(=O)(NCC1CCCO1)c1ccc2c(c1)OCCO2 (stereo not drawn)
Cc1ccc(S(=O)(=O)N(C)C)cc1NC(=O)COC(=O)CCC(=O)c1cccs1
O=C(O)CCCCCCC1C(=O)NC(=O)N1CCC(O)C1CCCCC1 (stereo not drawn)
Cc1c(NC(=O)CN2C(=O)c3ccccc3S2(=O)=O)c(=O)n(-c2ccccc2)n1C
Cc1ccc(Cn2nnc3c(=O)n(CC(=O)NCc4ccco4)cnc32)cc1
Cc1cc(SCn2nnc3ccccc3c2=O)nc2ccccc12
CCOC(=O)Cc1nn(Cc2ccccc2)c(=O)c2ccccc12
